Results filed as inconclusive are left out. Activity calls are given as the source filed them. Calls follow the shape of the dose curve; as a rule, active = well fitted inhibition curve with a large enough effect; inconclusive = small, poorly fitted or top-dose-only effect; inactive = no such curve, though single readings can be large or run the other way.

The source of these data is PubChem BioAssay (NCATS).

The experiment is described as follows: P-glycoprotein substrates identified in KB-3-1 adenocarcinoma cell line, qHTS therapeutic library screen (AID 1346986). Also: nearly all actives have a fitted effect of over 60% in size. The following applies: KB-3-1 parental cells viability, CellTiter-Glo, 72 h; series mostly up to 44.5 µM. The essentials:
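In 1536-well format, 500 cells/well received pinned compound titrations and were incubated 72 h, 5% CO2. Viability was read by CellTiter-Glo; cytotoxic if AC50 < 10 uM and efficacy >50%.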
Consider `C[C@H](O)C(O)(C(=O)OCc1ccccc1NC(=O)CCC(N)C(=O)O)[C@H](C)O` (some centres undefined), for which the “outcome” value was “inactive [at 17.4 µM]”.
The entry for `CC(O)C1NC(=O)C2CCCN2C1=O` (centres undefined) is “inactive [at 93.4 µM]”.
In the case of `OCC1=C[C@@H](O)[C@@H]2C=CO[C@@H](O[C@@H]3O[C@H](CO)[C@@H](O)[C@H](O)[C@H]3O)[C@H]12` it was “inactive”; in that of `C=C[C@@]1(C)CCC2=C([C@H]1OC(C)=O)[C@H](OC(C)=O)CC1[C@](C)(C(=O)OC)CC[C@H](OC(C)=O)[C@]21C` (some centres undefined), “inactive [at 17.4 µM]”.
The entry for `C=C1CC[C@@]2(OC1)O[C@H]1CC3[C@@H]4CC=C5C[C@@H](O)C[C@@H](O[C@@H]6OC[C@H](O)[C@H](O)[C@H]6O[C@@H]6O[C@@H](C)[C@H](O)[C@@H](O)[C@H]6O)[C@]5(C)C4CC[C@]3(C)[C@H]1[C@@H]2C` (some centres undefined) is “inactive [at 17.4 µM]”.
With `CCC12CCCN3CCc4c(n(c5ccccc45)C(O)C1)C32` (centres undefined), the result was inactive.
The entry for `COCCCc1sc(-c2ccccc2)nc1C(=O)Nc1ccccc1-c1nc2cc(CN3CCCC3)cnc2s1` is “inactive [at 17.4 µM]”; for `COc1cc(/C=C/C(=O)O[C@H]2C[C@@H]3C(C(=O)O)=CO[C@@H](O[C@@H]4O[C@H](CO)[C@@H](O)[C@H](O)[C@H]4O)[C@@H]3[C@H]2C)ccc1O` it is “inactive [at 17.4 µM]”; for `COC(=O)C1=COC(O[C@@H]2O[C@H](CO)[C@@H](O)[C@H](O)[C@H]2O)[C@@H]2[C@@](C)(O)[C@@H](OC(=O)/C=C/c3ccccc3)C[C@]12O` (some centres undefined) it is “inactive [at 17.4 µM]”.
The entry for `CCCN(CCN1CCN(c2ccccc2OC)CC1)C1CCc2ncsc2C1` (centres undefined) is “inactive”.
Turning to `CC(=O)O[C@@H]1[C@H](O[C@@H]2O[C@H](CO)[C@@H](O)[C@H](O)[C@H]2O)[C@@H](O[C@@H]2O[C@@H](C)[C@H](O)[C@@H](O[C@@H]3O[C@H](CO)[C@@H](O)[C@H](O)[C@H]3O)[C@H]2O)[C@H](OC(=O)[C@]23CCC(C)(C)C[C@H]2C2=CCC4[C@@]5(C)C[C@H](O)[C@H](O[C@@H]6O[C@H](C(=O)O)[C@@H](O)[C@H](O)[C@H]6O)[C@@](C)(C(=O)O)C5CC[C@@]4(C)[C@]2(C)CC3)O[C@@H]1C` (some centres undefined), the outcome was “inactive [at 9.29 µM]”.
As for `Nc1ncnc2c1ncn2[C@H]1O[C@@H](C(=O)N2CCN(CC(=O)Nc3cccc4c3CNC4=O)CC2)[C@H](O)[C@@H]1O`, the outcome was inactive.
The entry for `C=CCC1=C[C@]2(OC)[C@H](C)[C@@H](c3ccc(OC)c(OC)c3)O[C@]2(OC)CC1=O` is “inactive”; for `C=C1C[C@H](O)[C@@H](O)[C@@]2(C)C1[C@@H](O)[C@H]1OC(=O)C3[C@@H](C)[C@@H](O)[C@H](O)C2[C@]31C` (some centres undefined) it is “inactive”; for `CC1(C)Oc2ncnc(N)c2N=C1c1ccc(C2CCC(CC(=O)O)CC2)cc1` (centres undefined) it is “inactive”.
In the case of `CCC(C)/C=C(C)/C=C/C1=CC2=C(Cl)C(=O)C(C)(O)C(=O)C2(O)C(OC)O1` (centres undefined) it was “inactive [at 17.4 µM]”; in that of `CC(=O)O[C@H]1[C@H](O[C@H]2CC[C@]34C[C@]35CC[C@]3(C)[C@@H]([C@@]6(C)CC[C@@H](C(C)(C)O)O6)[C@@H](O)C[C@@]3(C)[C@@H]5C[C@H](O[C@@H]3O[C@H](CO)[C@@H](O)[C@H](O)[C@H]3O)[C@H]4C2(C)C)OC[C@@H](OC(C)=O)[C@@H]1O`, “inactive”.
Take `C[C@@]1(C(=O)O)CCC[C@@]2(C)C3=CC[C@H]4C[C@@]3(CC[C@H]12)CC4(O)CO` (some centres undefined): the result was inactive.
The entry for `C=C1[C@H](OC(C)=O)[C@H]2[C@@H](OC(=O)c3ccccc3)[C@@H](C)C[C@]2(O)[C@@H](OC(C)=O)[C@H](C)/C=C/C(C)(C)C(=O)[C@H](OC(C)=O)[C@H]1OC(C)=O` is “inactive [at 17.4 µM]”; for `COC1OC(=O)C2=C1C1(C)CCCC(C)(C)C1CC2O` (centres undefined) it is “inactive”.
Regarding `COc1ccc(O[C@@H]2O[C@H](CO)[C@@H](O)[C@H](O)[C@H]2O)cc1OC`, the result was inactive.
`CCCC1=CC2=C(CO1)C(=O)C(C)(O)C(OC(=O)c1c(C)cc(OC)cc1O)C2` (centres undefined): the “outcome” value is “inactive [at 17.4 µM]”.
`Cc1onc(-c2c(Cl)cccc2Cl)c1CC(=O)NCc1ccc(OCC(F)(F)F)nc1`: the result was inactive.
The entry for `CCOC(=O)CSc1nc2c(sc3ccccc32)c(=O)n1CCCN1CCCC1` is “inactive”.
In the case of `COc1ccc(-n2[nH]c3c(cnc4ccccc43)c2=O)cc1` it was “inactive”; in that of `CC(=O)N[C@H](Cc1c[nH]c2ccccc12)C(=O)OCc1cc(C(F)(F)F)cc(C(F)(F)F)c1`, “inactive”.
For the compound `COc1cccc(CN(C(=O)CC(C)(C)C)C2CC(C(=O)N3CCNCC3)N(Cc3ccc4c(c3)OCO4)C2)c1` (centres undefined), the result was inactive.
In the case of `CC1=COC(OC2OC(CO)C(O)C(O)C2O)C2C(CO)CC(OC(=O)/C=C/c3ccc(O)cc3)C12` (centres undefined) it was “inactive [at 17.4 µM]”; in that of `C[C@H](/C=C/[C@@]1(O)[C@H](C)CC(=O)CC1(C)C)O[C@@H]1O[C@H](CO[C@@H]2OC[C@@H](O)[C@H](O)[C@H]2O)[C@@H](O)[C@H](O)[C@H]1O`, “inactive [at 17.4 µM]”; in that of `NC(N)=NCCC[C@H](NC(=O)c1sccc1NS(=O)(=O)c1cccc2nsnc12)C(=O)O`, “inactive”.
In the case of `CCc1nn(CCO)c(CC)c1Oc1cc(C#N)cc(C#N)c1` it was “inactive”; in that of `C[C@@H]1O[C@@H](O[C@@H]2\C=C/C=C\C=C/C=C\C[C@H](C)OC(=O)/C=C\[C@H]3O[C@@H]3C[C@H](O)C[C@]3(O)C[C@@H](O)[C@@H](C(=O)O)[C@H](C2)O3)[C@H](O)[C@H](N)[C@@H]1O`, “inactive”; in that of `COc1cc(O)cc(O[C@@H]2O[C@H](CO)[C@@H](O[C@@H]3OC[C@](O)(CO)[C@H]3O)[C@H](O)[C@H]2O)c1OC`, “inactive [at 17.4 µM]”.
The entry for `CC(C)=CC1C[C@](C)(O)[C@@H]2[C@H]3CCC4[C@@]5(C)CC[C@H](O[C@@H]6OC[C@H](O)[C@H](O[C@@H]7O[C@H](CO[C@@H]8O[C@H](CO)[C@@H](O)[C@H](O)[C@H]8O)[C@@H](O)[C@H](O)[C@H]7O)[C@H]6O[C@@H]6O[C@@H](C)[C@H](O)[C@@H](O)[C@H]6O)C(C)(C)[C@@H]5CC[C@@]4(C)[C@@]34CO[C@@]2(C4)O1` (some centres undefined) is “inactive [at 9.29 µM]”; for `COc1cc2c(cc1O)CC(O)(CO)C(CO)C2c1ccc(OC2OC(CO)C(O)C(O)C2O)c(OC)c1` (centres undefined) it is “inactive [at 17.4 µM]”.
Regarding `CC1(C)CC[C@]2(C(=O)O)CC[C@]3(C)C(=CCC4[C@@]5(C)CC[C@H](O[C@@H]6O[C@H](C(=O)O)[C@@H](O)[C@H](O[C@@H]7O[C@H](CO)[C@H](O)[C@H](O)[C@H]7O)[C@H]6O[C@@H]6O[C@H](CO)[C@@H](O)[C@H](O)[C@H]6O)C(C)(C)C5CC[C@]43C)[C@@H]2C1` (some centres undefined), the outcome is “inactive [at 5.11 µM]”.
On to `O=C(O[C@H]1[C@H](Oc2ccc(O)cc2CO)O[C@H](CO)[C@@H](O)[C@@H]1O)c1ccccc1`, for which the “outcome” value was “inactive [at 17.4 µM]”.
The entry for `CCOc1ncc(S(=O)(=O)N2CCN(CC)CC2)cc1-c1nc2c(CC)n(CCOC)nc2c(=O)[nH]1` is “inactive”.
`CC1(C)C=Cc2c(ccc3c2N=C2C(C)(C)[C@@H]4C[C@]56CCCN5C(=O)[C@@]4(C[C@]23O)NC6=O)O1`: the “outcome” value was “inactive [at 17.4 µM]”.
